Only a selection was taken, and hits are over-represented in it overall.
HIV RNase H inh-1: inhibitors of HIV-1 reverse transcriptase RNase H | P04585 | RT-RNase H RNA/DNA duplex cleavage, fluorescence | inhibition, % at 10 µM | 1.9% of 65,000 active | AID 565; in the data active means inhibition above about 50%
HIV RNase H inh-2: confirmation of HIV-1 reverse transcriptase RNase H inhibitors; shares compounds with HIV RNase H inh-1; Recombinant RT RNase H, fluorescent RNA/DNA duplex cleavage; inhibition, % at 10 µM; 39% of 1,000 active; AID 651; in the data active means inhibition above about 48%
The depositor's hits bear a star; ? = inconclusive.

SMILES | HIV RNase H inh-1 | others
CN(C)S(=O)(=O)NCc1ccc2c(c1)OCO2 | -4
CC(=O)Nc1nc2c(F)cccc2s1 | -7
CCCSC1=C(C#N)C(c2cc(OC)ccc2OC)CC(=O)N1 (stereo unspecified) | -45
Cc1cc(C(=O)NCc2cccnc2)n(-c2ccccc2)n1 | -1
COc1cc(C(=O)Nc2ccc(-c3nc4cc(C)ccc4o3)c(O)c2)cc(OC)c1OC | 0
CCOC(=O)C1=C(SCC(=O)Nc2ccccc2)NC(=O)C(C#N)C12CCCCC2 (stereo unspecified) | 10
Clc1cc2c(c(Cn3cnc4ccccc43)c1)OCOC2 | -97
COC(=O)c1ccc2c(c1)N(Cc1nc(-c3ccc(Cl)cc3)oc1C)C(=O)C1CCCN21 (stereo unspecified) | 78* | HIV RNase H inh-2=96*
c1ccc(-c2cn3c4c(sc3n2)CCCC4)cc1 | -17
O=C(NC1(C(F)(F)F)C(=O)Nc2c1c(=O)[nH]c(=O)n2Cc1ccco1)C1CC1 (stereo unspecified) | -1
Cc1cccc(-n2c(O)c(C=Nc3ccc4c(c3)OCO4)c3ccccc3c2=O)n1 | 65* | HIV RNase H inh-2=23
Cc1occc1-c1nnc(SCC(=O)N2CCCc3ccccc32)n1Cc1ccco1 | 2
C=CCNc1nc2c(c(=O)[nH]c(=O)n2C)n1Cc1cccc(C)c1 | -8
CCCCP(=O)(O)CCC(=O)O | -5
CC1CCN(Cc2ccc(-c3nn[nH]n3)cc2)CC1 | -7
COC(=O)c1sc2nc(-c3ccco3)ccc2c1N | 79* | HIV RNase H inh-2=34
N#Cc1c(NC(=O)CN2CCN(S(=O)(=O)c3ccc4c(c3)OCCO4)CC2)sc2c1CCC2 | 70* | HIV RNase H inh-2=78*
Nn1c(SCC(=O)Nc2cccc(F)c2)nnc1C1CCCCC1 | -12
CN1CCN(c2ccccc2NC(=O)c2cccc(OCc3ccccc3)c2)CC1 | -9
COC(=O)c1ccccc1NC(=O)Cn1cnc2c(cnn2-c2ccccc2)c1=O | 74* | HIV RNase H inh-2=30
O=C(NCc1ccc2c(c1)OCO2)C1CCC(CNS(=O)(=O)c2ccccc2)CC1 (stereo unspecified) | 3
CC(C)(C)C1=Nn2c(nnc2-c2ccccc2F)SC1 | -16
CCn1ncc(C2=NOC(C(=O)Nc3c(C)n(C)n(-c4ccccc4)c3=O)C2)c1C (stereo unspecified) | -9
O=S(=O)(NCCSc1nnnn1-c1ccccc1)c1cccs1 | -48
CCOC(=O)c1cc2c(ccn2C)n1CC(=O)N1CCN(c2ccccc2OC)CC1 | -14
SMILES | HIV RNase H inh-1 | others
COCCNc1cc(C)nc2c3c(C)cc(C)nc3nn12 | -9
COc1ccccc1CNC(=O)CSc1nc2nc(C)cc(C)n2n1 | -5
Cn1cnnc1SCC(=O)c1cc2ccccc2oc1=O | 15
Cc1ccc2[nH]c(=O)c(CN(Cc3cccnc3)C(=O)c3ccncc3)cc2c1 | 0
Cc1ccccc1-n1c(SC/C(O)=C(\C#N)c2nc3ccccc3[nH]2)nnc1-c1ccncc1 | 14
CC[N+](C)(C)c1cccc(O)c1 | -5
O=C(CSc1nnnn1-c1ccccc1)Nc1nsc(-c2ccc(Cl)cc2)n1 | 65* | HIV RNase H inh-2=58*
Cc1cc(C)cc(N(CC(=O)N2CCc3ccccc32)S(=O)(=O)c2c(C)noc2C)c1 | 0
Cc1ccc(S(=O)(=O)/N=C(\CN2CCCCC2)N2CCOCC2)cc1 | -9
Cn1c(=O)[nH]c(=O)c2c1ncn2CCCc1ccccc1 | -10
CCc1nc(SCc2ccc(C(=O)OC)o2)c2c(=O)n(C)c(=O)n(C)c2n1 | -8
COC(=O)Cn1ncc2c3ccccc3n(C)c2c1=O | -12
CCOC(=O)C1CCCN(S(=O)(=O)c2cccc3cccnc23)C1 (stereo unspecified) | -32
COc1ccccc1/C=c1\sc2nc(-c3ccncc3)nn2c1=O | -13
Cc1cccnc1NC(=O)c1c(O)c2cccc3c2n(c1=O)CCC3 | -5
O=C(NC1CCS(=O)(=O)C1)c1c(NC(=O)C2COc3ccccc3O2)sc2c1CCCC2 (stereo unspecified) | 54* | HIV RNase H inh-2=70*
COc1cccc(C2c3c(oc4ccc(Cl)cc4c3=O)C(=O)N2c2cc(C)on2)c1OC (stereo unspecified) | 50* | HIV RNase H inh-2=42
CCOC(=O)N1CCC2(CC1)C(C#N)=C(N)Oc1c2c(C)nn1-c1cccc(Cl)c1 | 8
CCOc1ccc(-c2nnc3ccc(SCC(=O)N4CCN(c5ccccc5)CC4)nn23)cc1 | -25
CCOC(=O)c1ccc2c(c1)nc(SC/C(O)=C(\C#N)c1nc3ccccc3[nH]1)n2CC | 33
Cn1c(SCC(=O)NCc2ccco2)nc2ccccc2c1=O | -25
CCCCN(CC)S(=O)(=O)N1CCC(C(=O)NCc2ccc(F)cc2)CC1 | -1
Cc1ccc(NC(=O)Cn2c(=O)n(CCCCC(=O)NCc3ccco3)c(=O)c3ccccc32)cc1 | -13
Cc1cc(C)n2c(SC/C(O)=C(\C#N)c3nc4ccccc4[nH]3)nnc2n1 | 83* | HIV RNase H inh-2=?
